Experimental data from the supplement of paper PMC6607015.
Structures can show the parent of a compound that is named as a salt.

System: A431
Assay: LBPA endosome anti-LBPA integrated intensity (sum per cell), Z-score; higher = more LBPA staining
Settings: compound concentration in added solution (µM; 5 µl added to 20 µl cells): 10; 18 h
Summary of the method: (§1)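 Each value is a Z-score normalised in AcuityXpress from per-cell integrated LBPA or filipin intensity, taken over the whole cell or within LBPA endosomes. Duplicate 384-well imaging plates held 5 µl of 10 µM compound solution, onto which 3,500 HeLa MZ or A431 cells in 20 µl were seeded per well. After 18 h the cells were fixed in 4% PFA, stained with 6C4 anti-LBPA antibody, filipin, propidium iodide and CellTracker green, imaged four times per well at 20× and segmented in MetaXpress.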

| SMILES | LBPA endosome anti-LBPA integrated intensity (z-score) |
| --- | --- |
| CCCC(C)(COC(N)=O)COC(=O)NC(C)C (stereo not drawn) [Carisoprodol] | -0.659 |
| CO[C@]12C[C@@H](COC(=O)c3cncc(Br)c3)CN(C)[C@@H]1Cc1cn(C)c3cccc2c13 [Nicergoline] | 3.54 |
| NC(=O)C[S+]([O-])C(c1ccccc1)c1ccccc1 (stereo not drawn) [Modafinil] | -0.574 |

System: HeLa MZ
Assay: as above
Settings: compound concentration in added solution (µM; 5 µl added to 20 µl cells): 10; 18 h
Summary of the method: as §1

| SMILES | LBPA endosome anti-LBPA integrated intensity (z-score) |
| --- | --- |
| C[N+]1(C)[C@@H]2CC[C@H]1C[C@@H](OC(=O)C(CO)c1ccccc1)C2 (stereo partly drawn) [Methylatropine nitrate] | 0.224 |
| COc1ccc(C(=O)N2CCCC2=O)cc1 [Aniracetam] | 0.124 |
| CC(C)c1c(CN(C)C(C)Cc2ccccc2)n(C)n(-c2ccccc2)c1=O (stereo not drawn) [Famprofazone] | -0.241 |
| CC(=O)OCC1=C(C(=O)O)N2C(=O)[C@@H](N)[C@H]2SC1 [Cephalosporanic acid, 7-amino] | -1.08 |
| O=P1(N(CCCl)CCCl)NCCCO1 (stereo not drawn) [Cyclophosphamide] | 1.02 |
| C#CCN(C)[C@H](C)Cc1ccccc1 [Selegiline hydrochloride] | -1.62 |
| CC(=O)[C@H]1CC[C@H]2[C@@H]3CC[C@H]4C[C@H](O)CC[C@]4(C)[C@H]3C(=O)C[C@]12C [Alfaxalone] | 1.23 |
| Cc1cc(C(C#N)c2ccc(Cl)cc2)c(Cl)cc1NC(=O)c1cc(I)cc(I)c1O (stereo not drawn) [Closantel] | -1 |
| C[C@]12C[C@H]3S[C@H]3C[C@@H]1CC[C@@H]1[C@@H]2CC[C@]2(C)[C@@H](O)CC[C@@H]12 [Epitiostanol] | 0.565 |
| C=CCC1(CC(C)C)C(=O)NC(=O)NC1=O [Butalbital] | -0.493 |
| O=C([O-])c1ccccc1-c1c2cc(Br)c(=O)cc-2oc2[c]([Hg+])c([O-])c(Br)cc12.[Na+].[Na+].[OH-] [Merbromin] | -1.95 |
| C#C[C@]1(O)CC[C@H]2[C@@H]3CCC4=CC(=O)CCC4=C3C=C[C@@]21CC [Gestrinone] | -0.347 |
| CNC(C)(C)Cc1ccccc1 [Mephentermine hemisulfate] | -0.965 |
| C1CCc2nnnn2CC1 [Pentylenetetrazole] | -1.19 |
| Clc1ccc(C(OCCN2CCCCC2)c2ccccc2)cc1 (stereo not drawn) [Cloperastine hydrochloride] | 1.44 |
| CN1[C@@H]2C[C@@H](OC(=O)[C@H](CO)c3ccccc3)C[C@H]1[C@@H]1O[C@@H]12 [Scopolamine hydrochloride] | -0.0951 |
| CC(Cc1ccc(O)cc1)NCC(O)c1cc(O)cc(O)c1 (stereo not drawn) [Fenoterol hydrobromide] | 0.00712 |
| COc1ccc2c(c1)[C@]13CCCC[C@@H]1[C@H](C2)N(C)CC3 [Dextromethorphan hydrobromide monohydrate] | 0.494 |

| SMILES | LBPA endosome anti-LBPA integrated intensity (z-score) |
| --- | --- |
| CN1[C@@H]2CC[C@H]1C[C@@H](OC(=O)C(CO)c1ccccc1)C2 (stereo partly drawn) [Atropine sulfate monohydrate] | -0.87 |
| CC(=O)O[C@H]1CC[C@@]2(C)C(=CC[C@@H]3[C@@H]2CC[C@]2(C)C(=O)CC[C@@H]32)C1 [Dehydroisoandosterone 3-acetate] | -0.00203 |
| O=c1[nH]oc2c1CCNC2 [THIP Hydrochloride] | -1.24 |
| O=C(CCCN1CCC(n2c(=O)[nH]c3ccccc32)CC1)c1ccc(F)cc1 [Benperidol] | 1.55 |
| CC1OC(OC2/C=C/C=C/C=C/C=C/CC/C=C/C=C/[C@H](C)[C@@H](O)[C@@H](C)[C@H](C)OC(=O)CC(O)CC(O)CC(O)CCC(O)C(O)C[C@]3(O)CC(O)C(C(=O)O)C(C2)O3)C(O)C(N)C1O (stereo partly drawn) [Nystatine] | 0.129 |
| CCNC1(c2cccs2)CCCCC1=O (stereo not drawn) [Tiletamine hydrochloride] | -0.0498 |
| C=C(C)[C@@H]1[C@H]2OC(=O)[C@@H]1[C@]1(O)C[C@H]3O[C@]34C(=O)O[C@H]2[C@]14C [Picrotoxinin] | -0.88 |
| CC(C)C[C@H]1C(=O)N2CCC[C@H]2[C@]2(O)O[C@](NC(=O)[C@@H]3C=C4c5cccc6[nH]c(Br)c(c56)C[C@H]4N(C)C3)(C(C)C)C(=O)N12 [Bromocryptine mesylate] | 2.32 |
| CCC1(C)CC(=O)NC(=O)C1 [Bemegride] | -1.05 |
| C[C@]12CC[C@H](O)C[C@@H]1CC[C@@H]1[C@@H]2CC[C@]2(C)C(=O)CC[C@@H]12 [Epiandrosterone] | 0.767 |
| N[C@@H]1C[C@H]1c1ccccc1 [Tranylcypromine hydrochloride] | -0.919 |
| CCCCCC[C@H]1C(=O)O[C@H](C)[C@H](NC(=O)c2cccc(NC=O)c2O)C(=O)O[C@@H](C)[C@@H]1OC(=O)CC(C)C [Antimycin A] | -0.65 |
| CC(C)CC(N(C)C)C1(c2ccc(Cl)cc2)CCC1 (stereo not drawn) [Sibutramine HCl] | 0.271 |
| CCC(C)C1O[C@]2(C=C[C@@H]1C)C[C@@H]1CC(C/C=C(\C)[C@@H](OC3C[C@H](OC)[C@@H](OC4C[C@H](OC)[C@@H](O)[C@H](C)O4)[C@H](C)O3)[C@@H](C)/C=C/C=C3\COC4[C@H](O)C(C)=CC(C(=O)O1)[C@]34O)O2 (stereo partly drawn) [Avermectin B1a] | 0.136 |
| CCCC(C)(COC(N)=O)COC(=O)NC(C)C (stereo not drawn) [Carisoprodol] | -0.835 |
| CO[C@]12C[C@@H](COC(=O)c3cncc(Br)c3)CN(C)[C@@H]1Cc1cn(C)c3cccc2c13 [Nicergoline] | 1.32 |
| NC(=O)C[S+]([O-])C(c1ccccc1)c1ccccc1 (stereo not drawn) [Modafinil] | -0.833 |
